Data reported in PubChem BioAssay (NCI).
The panel holds about 83,000 compounds, 20% with a hit somewhere; the sample as a whole holds those more often.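 For each line, cells grew in 96-well plates with the test compound present at a single concentration for 48 hours.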 Values without a mark were called inactive. The source made the active and inactive calls. Rule for the calls: active = growth percent below 10; inactive = the rest.

Key:
Assay in all cases: NCI-60 one-dose screen, 48 h (100 = growth as untreated, 0 = no growth, -100 = all killed)
Conditions in all cases: 10 µM unless noted
[1] = system: NCI-H23 lung
[2] = system: NCI-H322M lung
[3] = system: HOP-62 NSCLC
[4] = system: NCI-H460 lung
[5] = system: HOP-92 NSCLC
[6] = system: NCI-H522 lung
[7] = system: A549/ATCC NSCLC
[8] = system: 786-0 renal
[9] = system: COLO 205 colon
[10] = system: DU-145 prostate
[11] = system: K-562 leukemia
[12] = system: MALME-3M melanoma
[13] = system: MDA-MB-231 breast
[14] = system: RXF 393 renal
[15] = system: SF-268 CNS
[16] = system: SF-295 CNS
[17] = system: SF-539 CNS
[18] = system: UACC-257 melanoma
[19] = system: M14 melanoma
[20] = system: HCT-15 colon

Compound	growth [1]	growth [2] [%]	growth [3]	growth [4]	growth [5]	growth [6]	growth [7]	growth [8]	growth [9]	growth [10]	growth [11]	growth [12]	growth [13]	growth [14]	growth [15]	growth [16]	growth [17]	growth [18]	growth [19]	growth [20]
CCN(CC)CCNC(=O)C(Cl)=C1C(Cl)=C(Cl)C(Cl)=C1Cl	55.9%	81.7	75.5%	19.3%	53.8%	-14.7% (active)	46.6%	90.1%	54.5%	48.4%	24.2%	58%	50.1%	66.9%	52%	71.7%	60.1%	44.3%	38.7%	50.5%
CC1=C(CC(=O)c2cccc([N+](=O)[O-])c2)C(=O)c2ccccc2C1=O	-24.9% (active)	68.7	-67.2% (active)	-20.9% (active)	-22.3% (active)	-47.2% (active)	-15.3% (active)	-53.2% (active)	108%	-57% (active)	-4.57% (active)	-87.5% (active)	-17.7% (active)	-26% (active)	-33.4% (active)	-58.2% (active)	-22.1% (active)	-13.7% (active)	-41.9% (active)	19.5%
O=C(Nc1ccc(Cl)cc1)N1CCN(c2ccc3nncn3n2)CC1	77.2%	29.8	-11.4% (active)	-27.3% (active)	-21.8% (active)	-45.1% (active)	-12% (active)	-85.9% (active)	-81.2% (active)	36%	-61.1% (active)	-86.8% (active)	-55.5% (active)	-81.2% (active)	-48.1% (active)	-87.2% (active)	-86.7% (active)	-68.9% (active)	-87.1% (active)	0.448% (active)
CCOC(=O)c1cc2c(n1Cc1ccccc1)-c1oncc1CCC2	88.3%	107	77.9%	97.3%	86.3%	61.4%	59.2%	102%	69%	114%	24.1%	39.2%	74.4%	84.6%	88.7%	98.2%	83.3%	82.5%	68%	45.7%
CCOC(=O)C1=C(C)N=c2s/c(=C\c3ccccc3O)c(=O)n2C1c1ccc(OC)c2ccccc12 (stereo not given)	82.3%	10.5	29.2%	-41.8% (active)	4.78% (active)	-36.2% (active)	-21.1% (active)	36%	-90% (active)	43.5%	-48.4% (active)	-86.7% (active)	-38.9% (active)	-20.6% (active)	37.6%	-83.5% (active)	-83.7% (active)	-85.8% (active)	-71.7% (active)	1.84% (active)
COc1ccc2sc(N(Cc3cccnc3)C(=O)c3ccc(C#N)cc3)nc2c1	96.3%	101	94.4%	101%	60.7%	124%	81.9%	69.8%	84%	93.5%	16.4%	60.9%	71.5%	92.8%	87.7%	35.6%	70.5%	-46.3% (active)	25.4%	66.1%
CCN1C(=O)N(CC)C2Nn3c(s/c(=C\c4ccccc4F)c3=O)=NC21 (stereo not given)	41.8%	59.4	59.3%	21.6%	67.5%	27.5%	31.6%	49.3%	7.99% (active)	37.4%	15.9%	78.4%	35.1%	36.7%	54.9%	14.9%	11.6%	65.2%	23.3%	26.5%
O=S1(=O)N(Cc2ccccc2)[C@@H](Cc2ccccc2)C2O[C@H]2[C@H](Cc2ccccc2)N1Cc1ccccc1 (stereo not given in full)	37.6%	84.9	53.6%	9.31% (active)	114%	49.3%	44.1%	40.6%	61.8%	34.3%	23.4%	67.8%	24.2%	45.2%	57.8%	38%	38.6%	39.1%	72.6%	26.1%
Nc1nc(-c2cnccn2)nn1-c1nc2ccccc2s1	95.2%	103	95.4%	104%	106%	88.4%	92.7%	102%	111%	106%	93.9%	104%	95.4%	110%	99.2%	103%	101%	99.1%	99.2%	103%
Cc1cc(Br)c(N)c(Br)c1	97%	105	87.9%	104%	106%	86.3%	73.3%	93.3%	106%	108%	90%	104%	103%	106%	106%	95.9%	95.5%	77.5%	89.3%	96.1%
O=S1(=O)N(Cc2ccccc2)[C@@H](Cc2ccccc2)[C@H](O)[C@H](O)[C@H](Cc2ccccc2)N1Cc1ccccc1	1.32% (active)	12.6	18.4%	-44.8% (active)	4.2% (active)	9.21% (active)	6.12% (active)	-1.43% (active)	-0.273% (active)	-23.4% (active)	3.12% (active)	-14.2% (active)	-7.98% (active)	-40.8% (active)	25.3%	-11.2% (active)	-5.16% (active)	-22.1% (active)	-2.4% (active)	3.16% (active)
CCOC(=O)C(CC(=O)O)=C(C(=O)OCC)C(=O)OCC	105%	114	104%	107%	89.5%	114%	101%	115%	121%	109%	106%	121%	123%	102%	107%	100%	102%	100%	115%	96.8%
O=C1c2cc(Br)ccc2Oc2cc([N+](=O)[O-])ccc2N1c1ccc(I)cc1F	93%	103	102%	102%	101%	96.2%	82%	104%	123%	105%	101%	99.8%	101%	94.5%	93.1%	98.2%	101%	97.6%	91.8%	97.7%
CC(C)[C@H](NC(=O)Cn1cc(C(=O)O)nn1)C(=O)O	97.3%	99.9	108%	106%	99.2%	104%	97%	104%	119%	114%	118%	101%	97.6%	112%	115%	93%	105%	99.6%	108%	100%
FC(F)(F)c1cccc(CNC2CCN(CCc3ccccc3)CC2)c1	71.6%	84	91.1%	59.8%	15.7%	86.7%	77.5%	78.6%	76.2%	59.1%	30.1%	74.8%	66.5%	84.1%	74.7%	81.7%	93.5%	87%	49.2%	86.8%
